KB-3-1 tox: KB-3-1 parental cell cytotoxicity; KB-3-1 viability, CellTiter-Glo ATP luminescence, 72 h; Potency, µM (series often up to 46.1 µM), usual class: cytotoxic; 400,000 tested, 1.4% active; note: nearly all actives have a fitted effect of over 60% in size
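Multi-concentration cytotoxicity screen in KB-3-1 cells grown in DMEM lacking phenol red with 10% FBS. After 72 h at 37 °C with compound, ATP-dependent luminescence was recorded.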
HT1080-NT tox: kills 2HG-producing HT-1080-NT fibrosarcoma cells; HT-1080-NT fibrosarcoma viability, CellTiter-Glo ATP luminescence, 48 h; Potency, µM (highest dose often 46.1 µM), inactives show at the highest dose activity, negative = less viability, most hits filed as cytotoxic; 360,000 tested, 1.6% active; AID 686970;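 note: NT is the 2HG producing partner of a matched IDH1 knockdown line; 0% = DMSO-treated cells and -100% = media-only wells without cells; nearly all actives have a fitted effect of over 55% in size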
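Luminescent CellTiter-Glo readout after 48 hours of compound exposure at 37 degrees C defined viability of HT-1080-NT cells. Activity was normalized to DMSO wells and cell-free media wells; concentration-response curves were fitted and assigned curve classes.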
HT1080 IDH1KD tx: kills HT-1080 cells with IDH1 knockdown; HT-1080 IDH1 knockdown viability, ATP luminescence, 48 h; Potency, µM (titrated, usually from 46.1 µM), without a hit: top-dose activity, negative = toxicity, most hits filed as cytotoxic; 360,000 tested, 2% active; AID 686971;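 note: 0% = DMSO wells and -100% = cell-free medium wells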
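% activity derives from luminescence (CellTiter-Glo), normalised to DMSO and no-cell wells. HT-1080-IDH1KD cells, 750/well, had 48 h compound exposure at 37 °C.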
TDP1 cell noCPT: qHTS for Inhibitors of human tyrosyl-DNA phosphodiesterase 1 (TDP1): qHTS in cells in absence of CPT; DT40 Tdp1-/- hTDP1 cells, no CPT, ATP luminescence, 48 h; Potency, µM (top dose mostly 46.2 µM), without a hit: at the top dose activity change, negative = growth inhibition, most hits filed as inhibitors; 420,000 tested, 15% active; note: nearly all actives have a fitted effect of over 55% in size
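Compound effects on proliferation are scored in DT40 Tdp1-/-;hTDP1 cells in the absence of CPT. ATP levels (CellTiter-Glo luminescence) are recorded after a ≥48 hr, 37 °C incubation.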
DT40 TDP1 CPT: DT40-hTDP1 cell growth loss with CPT. 420,000 tested, 12% active. chicken DT40 Tdp1-/-;hTDP1 cells + 20 nM CPT, ATP luminescence, 48 h. Potency, µM (series often up to 46.2 µM), for inactives: top-dose activity change, negative = growth inhibition, usual class: inhibitors. AID 686979; note: nearly all actives have a fitted effect of over 55% in size
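Chicken DT40 Tdp1-/- cells stably complemented with human TDP1 were seeded at 400 cells/well in medium containing 20 nM camptothecin, exposed to pin-transferred compounds, and grown at 37 °C for at least 48 hr. Viability was read as ATP luminescence.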
KB-V1 cytotox: KB-V1 MDR subline cytotoxicity; Potency, µM (doses to about 46.1 µM), hits mostly cytotoxic; KB-V1 MDR cells viability, CellTiter-Glo, 72 h; AID 1347076; 400,000 tested, 3.4% active; note: nearly all actives have a fitted effect of over 60% in size
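KB-V1, DMEM (no phenol red) + 10% FBS; cpd pin-transferred, titration series; 72 h, 37 degrees C; CellTiter-Glo, luminescence. Data normalized, curve-fit.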
An asterisk follows results filed as active; i = inactive; ? = inconclusive; . = no result shown; [ ] = dose if it differs, or a comment. Hits are enriched below; roughly 19% of the tested compounds scored in any of these assays. Calls come from the whole dose curve; as a rule, active = well fitted curve in the direction sought with a large enough effect; inconclusive = small, poorly fitted or top-dose-only effect, or another doubt; inactive = no such curve, though single readings can be large; an effect the other way counts as inactive or inconclusive. Unless noted, % is set by controls: 0 for no effect and ±100 for the full control effect; potency is the fitted concentration of half-maximal effect.

SMILES	KB-3-1 tox	HT1080-NT tox	HT1080 IDH1KD tx	TDP1 cell noCPT	DT40 TDP1 CPT	KB-V1 cytotox
C/C=C/c1ccc(OCCOc2cc(C=O)ccc2OC)c(OC)c1	i	-22.3%	-12.6%	25.9µM*	?	14.6µM*
COc1ccc(CN(CCC(c2ccccc2)C2CCOC(C)(C)C2)C(C)=O)cc1 (stereo unspecified)	i	0.0%	-8.9%	18.4µM*	?	i
CC1=C(C(=O)N(C(C)C)C(C)C)CC(CC(=O)NC2CC2)C(=O)N1Cc1ccc(C(C)(C)C)cc1 (stereo unspecified)	i	-7.4%	1.6%	29.1µM*	?	?
CC1CCc2c(sc(NC(=O)COC(=O)c3ccc(O)cc3)c2C#N)C1 (stereo unspecified)	i	-5.1%	-3.4%	-19.7%	-4.0%	i
CCc1ccccc1NC(=O)CC(c1ccc(OC)cc1)n1cccc1 (stereo unspecified)	i	3.1%	3.1%	?	?	7.31µM*
CC(C)(C)c1ccc(C(=O)Nc2cccc(C(=O)N3CCOCC3)c2)cc1	i	-4.0%	-13.9%	?	14.6µM*	i
CCOC(=O)C(Cc1ccc(NC(=O)/C(=C/c2ccccc2)NC(=O)c2ccccc2)cc1)N1C(=O)c2ccccc2C1=O (stereo unspecified)	i	-22.1%	-0.5%	5.8µM*	5.17µM*	i
COc1cccc(C2=Cc3ccc(F)cc3C(CC(C)=O)N2c2ccc(-c3cncnc3)cc2)c1 (stereo unspecified)	?	-12.0%	-6.3%	16.4µM*	13µM*	?
CC(=O)c1cccc(NC(=O)c2ccc([N+](=O)[O-])o2)c1	?	14.6µM*	?	14.6µM*	8.2µM*	16.4µM*
CN1CCc2nc(SCC(=O)Nc3cccc(F)c3)c(C#N)c(-c3cccs3)c2C1	i	-19.0%	-20.8%	?	?	i
CCOc1ccc(Nc2cc(C)nc(N3CCOCC3)n2)cc1	i	-16.7%	-16.2%	?	-25.1%	i
O=C1NC(=O)/C(=C/C(=O)N2CCOCC2)S1	i	0.4%	-0.8%	-0.5%	-4.4%	i
Cc1nn(-c2ccccc2)c(C)c1NC(=O)COC(=O)c1cc(Br)ccc1O	i	-3.4%	-0.5%	-13.8%	-4.0%	i
Cc1ccc(-c2nnc(Nc3ccccc3)c3ccccc23)cc1S(=O)(=O)NCc1nc2ccccc2[nH]1	?	.	.	?	?	i
O=C(CC1C[C@H](C(=O)N2CCCCC2)[C@@]2(CCc3ccccc3)c3[nH]c4ccccc4c3CCN2C1=O)NCc1ccco1 (stereo partly specified)	i	-1.0%	-0.6%	20.6µM*	13µM*	i
COc1ccc(NS(=O)(=O)c2ccc(C(=O)N3CCC(C)CC3)cc2)cc1	i	-5.4%	-12.6%	?	23.1µM*	i
CCOc1ccc(C/C(N)=N/n2cnnc2)cc1	i	-3.8%	2.9%	?	-19.6%	i
C=CCNc1nc(NCCCN2CCCC2=O)c2sc(-c3ccccc3)cc2n1	i	?	?	20.6µM*	18.4µM*	i
Cc1onc(-c2ccccc2)c1C(=O)Nc1sc2c(c1C#N)CCC(C)C2 (stereo unspecified)	?	12.6µM*	0.2%[9.24 µM]	?	?	?

Source: PubChem (National Center for Advancing Translational Sciences (NCATS))
